Most compounds without a hit are left out; they make up all but 1.8% or so of the library.
GLP1R inv ag = GLP-1 receptor (human) inverse agonism; hit rate 1.6% among 410,000; HEK293 GLP-1R CRE-luciferase, luminescence, 24 h; GLP-1R form is constitutively active; AID 624417; P43220; Potency, µM (highest dose often 38.3 µM), for inactives: top-dose activity change, negative = inhibition, hits mostly inhibitors; also: potency is read from the fitted curve at half-maximal effect; % is scaled to controls: 0 for no effect and ±100 for the full control effect; nearly all actives have a fitted effect of over 55% in size
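Inverse agonism was detected as reduced cAMP-driven luciferase luminescence after 24 h compound treatment. The cells were HEK293 clones expressing constitutively active human GLP-1R with the reporter. Reporter-only and GPR119 cell lines served as counterscreen controls.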
TRPML1 agonist = human mucolipin-1 channel agonism | TRPML1-expressing cells, Ca2+ dye fluorescence, FDSS | activation, % (test concentration not listed) | hit rate 0.12% among 410,000 | AID 624414; in the data active = activation above about 50%; inconclusive = mostly about 30% to 49%; also: 0% is about no effect
Target sequence (Q9GZU1 whole entry, looked up): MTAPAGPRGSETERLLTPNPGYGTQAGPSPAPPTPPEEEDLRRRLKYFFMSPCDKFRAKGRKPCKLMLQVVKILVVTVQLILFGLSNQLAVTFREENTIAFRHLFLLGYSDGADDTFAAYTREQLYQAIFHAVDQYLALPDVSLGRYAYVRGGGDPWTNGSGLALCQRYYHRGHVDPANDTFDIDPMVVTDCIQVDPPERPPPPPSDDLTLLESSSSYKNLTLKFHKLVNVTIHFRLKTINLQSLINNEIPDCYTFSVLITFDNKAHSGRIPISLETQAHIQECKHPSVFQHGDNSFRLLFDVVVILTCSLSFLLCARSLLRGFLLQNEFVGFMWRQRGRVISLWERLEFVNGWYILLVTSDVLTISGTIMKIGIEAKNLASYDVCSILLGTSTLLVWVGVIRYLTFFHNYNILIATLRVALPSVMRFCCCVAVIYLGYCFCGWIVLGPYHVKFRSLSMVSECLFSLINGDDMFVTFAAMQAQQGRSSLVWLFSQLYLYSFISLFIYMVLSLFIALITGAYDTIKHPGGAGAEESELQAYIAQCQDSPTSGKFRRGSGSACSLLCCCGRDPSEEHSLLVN
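Tet-induced TRPML1-DL cells, 1,500 per well, cultured overnight, were loaded with a no-wash Ca2+ dye for 45–90 min. Calcium fluorescence was recorded on the FDSS for 110 s after compound addition, before the EC80 agonist (4 uM 54-4) was added.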
TRPML1 inh = human mucolipin-1 channel inhibition. hit rate 0.02% among 390,000. activity change, negative = inhibition, % (concentration not given with the values). TRPML1-inducible cells, Ca2+ dye fluorescence, FDSS; hits give low values; inhibition of EC80 agonist-evoked calcium signal. Q9GZU1. AID 624415; in the data active = activity change below about -50%; inconclusive = between about -30% and that limit;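 also: stimulus is agonist 54-4 at its EC80 concentration; % is scaled to controls: 0 for no effect and ±100 for the full control effect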
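TRPML1-DL cells, Tet-induced overnight (~16 h, 37 °C) at 1,500 cells/well, were loaded with Ca8 no-wash dye plus quencher for 45-90 min at room temperature. Compounds were pinned during FDSS kinetic reading; agonist 54-4 at EC80 (4 uM final) then added.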
HEK293 tox = cytotoxic in the GLP-1 receptor inverse agonist counter-screen. HEK293 cAMP-luciferase reporter cells, luminescence, 24 h. Potency, µM (series often up to 38.3 µM), without a hit: top-dose activity change, negative = inhibition, usual class: inhibitors. hit rate 0.13% among 410,000. AID 624418;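 also: loss of luciferase light is scored as toxicity; potency is read from the fitted curve at half-maximal effect; % is scaled to controls: 0 for no effect and ±100 for the full control effect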
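Luminescence readout: signal drop marks cytotoxicity. Plated cells grew 12 h at 37 °C, 5% CO2, received 23 nL compound for 24 h, then got luciferase reagent, read after 12 min at RT.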
GLP1R ag = activates the human GLP-1 receptor; P43220; HEK293 GLP-1R CRE-luciferase, luminescence, 4-6 h; cells express a hypersensitive GLP-1R form; Potency, µM (top dose mostly 45.6 µM), for the others: at the top dose activation, hits mostly activators; hit rate 0.007% among 380,000; AID 624172; also: potency is read from the fitted curve at half-maximal effect; % of control where 0% means no effect
Active calls of the source: *; ? = inconclusive; · = no result shown. Unless noted, calls follow the shape of the dose curve; as a rule, active = well fitted curve in the direction sought with a large enough effect; inconclusive = small, poorly fitted or top-dose-only effect, or another doubt; inactive = no such curve, though single readings can be large; an effect the other way counts as inactive or inconclusive.

SMILES	GLP1R inv ag	TRPML1 agonist	TRPML1 inh	HEK293 tox	GLP1R ag
C=CCn1c(Cc2ccccc2)n[nH]c1=S	14%	0	0	13%	2%
CCCN(c1ccccc1F)S(=O)(=O)c1ccc2c(c1)C(C)(C)C(=O)N2C	-24%	1	10	2%	·
O=C(CSc1nccn1-c1cccc(Cl)c1)Nc1cccc2ccccc12	?	2	8	-12%	·
COC(=O)C1=C(N)Oc2cc(N(C)C)ccc2C1c1ccccc1OC (configuration not stated)	6.3µM*	4	6	7%	-3%
Cc1cc(Nc2ccc(Cl)cc2)n(-c2cccc(Cl)c2)n1	7.9µM*	0	59	64%	-4%
Cc1ccc(S(=O)(=O)Nc2ccc3c(c2)c(C(=O)OC(C)C)c(C)n3S(=O)(=O)c2ccc(C)cc2)cc1	?	2	-12	-4%	·
O=c1oc2c(CN3CCOCC3)c(O)ccc2c2c1CCCC2	26%	0	-1	148%	7%
COC(=O)CC1Oc2ccc(C)cc2-n2cc(-c3ccc(F)cc3)nc21 (configuration not stated)	-10%	3	-3	2%	1%
Oc1[nH]c2ccccc2c1N=NC(=S)NCC1CCCO1 (configuration not stated)	2%	0	1	?	12%
O=C(Nc1ccc(N2CCCCC2)cc1)c1ccc2ccccc2n1	?	87*	?	12%	3%
CO/N=C(/CNC(=O)c1ccc(F)cc1)c1ccc(Cl)cc1	8.9µM*	3	6	3%	2%
Cc1ccccc1CN1[C@H](C)[C@H](c2ccccc2)OCCS1(=O)=O	·	-1	·	·	·
S=C1NCCc2ccccc2C1c1ccccc1 (configuration not stated)	11µM*	0	4	?	1%
COc1ccc(-c2nn3c(C4CCCCC4)nnc3s2)cc1OC	0%	3	14	-7%	2.5µM*
CCCc1cc(=O)oc2cc(C)c3c(-c4ccccc4)coc3c12	?	1	1	-6%	·
Cc1cccc(Cn2c(-c3cccc(Br)c3)nc3ccccc32)c1	10µM*	3	33	8%	·
Cc1cc(/C=C2\C(=N)N3N=C(c4ccco4)SC3=NC2=O)c(C)n1Cc1ccccc1	-2%	0	-13	-4%	0%
C=C[C@]1(C)C[C@@H](OC(=O)CO)[C@]2(C)C(C)CC[C@]3(CCC(=O)[C@H]32)[C@@H](C)[C@@H]1O (some centres not stated)	·	·	·	·	0%
O=C(CNc1ccc2c(c1)OCO2)N/N=C\c1cn(Cc2ccccc2)c2ccccc12	2.8µM*	2	26	-24%	-2%
CCCCN1C(=O)N(CCc2ccc(F)cc2)S(=O)(=O)c2cc(C(F)(F)F)ccc21	10µM*	0	0	4%	4%
CC(=O)Nc1nnc(-c2ccc3c(c2)CCCC3)o1	?	-1	-3	?	-5%
c1ccc(COc2cccc(-c3cc4nc(NCCOc5ccccc5)ccn4n3)c2)cc1	10µM*	0	31	6%	3%
CN(C)CC/C=C1\c2ccccc2COc2ccc(CC(=O)O)cc21	·	·	·	·	-4%
O=C(CCN1CCCC1)Nc1cccc(Br)c1	-11%	0	-5	14%	-2%
CN(C)c1ccc(/C=C/C(=O)c2ccc(O)cc2)cc1	-21%	87*	-20	175%	4%
SMILES	GLP1R inv ag	TRPML1 agonist	TRPML1 inh	HEK293 tox	GLP1R ag
COC(=O)CNC(c1ccccc1)c1cc(C)ccc1NC(=O)CNC(=O)OCc1ccccc1 (configuration not stated)	?	1	8	-23%	7%
CCN(CC)c1ccc(/C=C2\C(=O)c3ccc(C(=O)O)cc3C2=O)cc1	8%	78*	-16	2%	4%
COc1cc(CN(C(=O)c2ccc(C)cc2)c2ccccn2)cc(OC)c1OC	-18%	-1	-4	3%	·
c1ccc2nc(N3CCCC3)c(N3CCCCC3)nc2c1	11µM*	0	-13	9%	13%
CC(=O)Oc1ccc2ccccc2c1C(NC(=O)Cc1ccccc1)c1ccccc1Cl (configuration not stated)	5.6µM*	3	31	?	-14%
CC1(C)Oc2c(ccc(O)c2CN2CCOCC2)C2=C1CCCC2	7.1µM*	2	-10	-6%	2%
CCc1cc2c(Sc3nc4ccccc4s3)ncnc2s1	3.5µM*	0	12	-28%	12%
CC(C)C(NCC(=O)Nc1ccccc1C(=O)NC1CC1)c1ccccc1 (configuration not stated)	10µM*	-1	-1	-19%	9%
Cc1cc(Nc2cccc(Cl)c2)nc(NCc2ccccc2)n1	10µM*	0	-6	-11%	17%
Oc1ccc(-c2cnc3c(Nc4cccc(OC(F)(F)C(F)F)c4)nccn23)cc1	?	0	·	-28%	5%
Cc1c(Br)c([N+](=O)[O-])nn1CC(=O)N1CCN(C23CC4CC(CC(C4)C2)C3)CC1	10µM*	-1	7	-16%	2%
Brc1cccc(Cn2c(-c3cncs3)nc3ccccc32)c1	0%	0	4	-10%	21%
CC(=O)Nc1csc2ccccc12	-12%	1	7	4%	-2%
COc1ccc(OC)c(NC(=O)c2csnn2)c1	-3%	0	-10	2%	·
COc1ccc(-c2[nH]c(-c3ccc4c(c3)OCO4)nc2-c2ccccc2)cc1	1.8µM*	-1	-12	?	-10%
Cc1ccc(C)c(N2CCN(C(c3ccc(N(C)C)cc3)c3nnnn3C(C)(C)C)CC2)c1 (configuration not stated)	-8%	0	-5	0%	-12%
CC1CC(C)CN(c2oc(Cc3ccccc3)nc2C#N)C1 (configuration not stated)	11µM*	6	38	106%	13%
Cc1cc(C)c(S(=O)(=O)Nc2ccc(-c3ccc(N4CCCCC4)nn3)cc2)cc1C	-7%	1	62	-8%	·
Clc1ccccc1-c1nc(Nc2ccccc2)nc2ccc(Br)cc12	10µM*	4	32	42%	·
CC(C)(C)OC(=O)N(Cc1ccccc1)Cc1ccccc1OCc1cccc(NC(=O)C2CC2)c1	10µM*	2	15	-2%	3%
CC(c1ccccc1)N(CCC(c1ccccc1)C1CCOC(C)(C)C1)C(=O)c1ccco1 (configuration not stated)	10µM*	2	35	-11%	-39%

Assay outcomes: PubChem BioAssay, National Center for Advancing Translational Sciences (NCATS)
